Results published in the supplement of paper PMC7411054.

Key:
Conditions in all cases: treatment time: 24 h
A549-ACTB-RAB5A [1] = assay: lowest phenotypically active concentration; higher = less potent
How it was run: (§1)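 Each of fifteen gene-edited A549, HepG2 and WPMY1 reporter lines, marked with BFP for segmentation and GFP and RFP/FusionRed, was treated in four wells at 0.3, 1, 3 or 9 µM for 24 h prior to live imaging. Normalisation of per-well live-cell features used solvent control wells. Deviation needed ≥3 of 4 wells beyond the 95th percentile of control Euclidean distances, and reproducibility needed a median replicate Pearson correlation above the 95th percentile of non-replicates. Both were required for phenotypic activity.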

A549-CANX-COX4 [2] = assay: as above
How it was run: as §1

A549-GM130-SQSTM1 [3] = assay: as above
How it was run: as §1

A549-TP53BP1-CLTA [4] = assay: as above
How it was run: as §1

A549-TUBA1B-RELA [5] = assay: as above
How it was run: as §1

A549-ACTB-RAB5A [6] = assay: phenotypically active (imaging signature differs from DMSO and reproducible) at any of 0.3-9 uM (binary (1 = active, 0 = inactive)); higher = active
How it was run: as §1

A549-CANX-COX4 [7] = assay: as above
How it was run: as §1

A549-GM130-SQSTM1 [8] = assay: as above
How it was run: as §1

A549-TP53BP1-CLTA [9] = assay: as above
How it was run: as §1

A549-TUBA1B-RELA [10] = assay: as above
How it was run: as §1

HepG2-ACTB-RAB5A = assay: as above
How it was run: as §1

HepG2-CANX-COX4 = assay: as above
How it was run: as §1

HepG2-GM130-SQSTM1 = assay: as above
How it was run: as §1

HepG2-TP53BP1-CLTA = assay: as above
How it was run: as §1

HepG2-TUBA1B-RELA = assay: as above
How it was run: as §1

WPMY1-ACTB-RAB5A = assay: as above
How it was run: as §1

WPMY1-CANX-COX4 = assay: as above
How it was run: as §1

WPMY1-GM130-SQSTM1 = assay: as above
How it was run: as §1

WPMY1-TP53BP1-CLTA = assay: as above
How it was run: as §1

WPMY1-TUBA1B-RELA = assay: as above
How it was run: as §1

Structure (SMILES)	lowest phenotypically active concentration (A549-ACTB-RAB5A [1]) [µM]	lowest phenotypically active concentration (A549-CANX-COX4 [2]) [µM]	lowest phenotypically active concentration (A549-GM130-SQSTM1 [3]) [µM]	lowest phenotypically active concentration (A549-TP53BP1-CLTA [4]) [µM]	lowest phenotypically active concentration (A549-TUBA1B-RELA [5]) [µM]	phenotypically active (A549-ACTB-RAB5A [6])	phenotypically active (A549-CANX-COX4 [7])	phenotypically active (A549-GM130-SQSTM1 [8])	phenotypically active (A549-TP53BP1-CLTA [9])	phenotypically active (A549-TUBA1B-RELA [10])	phenotypically active (HepG2-ACTB-RAB5A)	phenotypically active (HepG2-CANX-COX4)	phenotypically active (HepG2-GM130-SQSTM1)	phenotypically active (HepG2-TP53BP1-CLTA)	phenotypically active (HepG2-TUBA1B-RELA)	phenotypically active (WPMY1-ACTB-RAB5A)	phenotypically active (WPMY1-CANX-COX4)	phenotypically active (WPMY1-GM130-SQSTM1)	phenotypically active (WPMY1-TP53BP1-CLTA)	phenotypically active (WPMY1-TUBA1B-RELA)
CC[C@@H]1C(=O)N(C)c2cnc(Nc3ccc(C(=O)NC4CCN(C)CC4)cc3OC)nc2N1C1CCCC1	≤ 0.3	≤ 0.3	1	≤ 0.3	≤ 0.3	1 (active)	1 (active)	1 (active)	1 (active)	1 (active)	1 (active)	1 (active)	1 (active)	1 (active)	1 (active)	1 (active)	1 (active)	1 (active)	1 (active)	1 (active)
O=C(Cc1ccc(-c2ccc(OCCN3CCOCC3)cc2)cn1)NCc1ccccc1	≤ 0.3	≤ 0.3	≤ 0.3	≤ 0.3	≤ 0.3	1 (active)	1 (active)	1 (active)	1 (active)	1 (active)	1 (active)	1 (active)	1 (active)	1 (active)	1 (active)	1 (active)	1 (active)	1 (active)	1 (active)	1 (active)
Nc1ccn([C@@H]2O[C@H](CO)[C@@H](O)[C@@H]2O)c(=O)n1 [cytarabine]	≤ 0.3	≤ 0.3	≤ 0.3	≤ 0.3	≤ 0.3	1 (active)	1 (active)	1 (active)	1 (active)	1 (active)	1 (active)	1 (active)	1 (active)	1 (active)	1 (active)	1 (active)	1 (active)	1 (active)	1 (active)	1 (active)
CC(=O)NCC(=O)N1[C@@H]2CC[C@H]1c1ccc(Nc3ncc(C(F)(F)F)c(NC4CCC4)n3)cc12	≤ 0.3	≤ 0.3	≤ 0.3	≤ 0.3	≤ 0.3	1 (active)	1 (active)	1 (active)	1 (active)	1 (active)	1 (active)	1 (active)	1 (active)	1 (active)	1 (active)	1 (active)	1 (active)	1 (active)	1 (active)	1 (active)
c1ccc2c(c1)Cc1c(Nc3ccc4c(c3)OCCO4)n[nH]c1-2	3	3	3	3	3	1 (active)	1 (active)	1 (active)	1 (active)	1 (active)	1 (active)	1 (active)	1 (active)	1 (active)	1 (active)	1 (active)	1 (active)	1 (active)	1 (active)	1 (active)
Nc1ncn([C@@H]2O[C@H](CO)[C@@H](O)[C@H]2O)c(=O)n1 [5-Azacytidine]	1	3	1	1	9	1 (active)	1 (active)	1 (active)	1 (active)	1 (active)	1 (active)	1 (active)	1 (active)	1 (active)	1 (active)	1 (active)	1 (active)	1 (active)	1 (active)	1 (active)
O=C(CCCc1ccc(-c2ccccc2F)cc1)Nc1ccc(O)cc1	1	1	1	1	1	1 (active)	1 (active)	1 (active)	1 (active)	1 (active)	1 (active)	1 (active)	1 (active)	1 (active)	1 (active)	1 (active)	1 (active)	1 (active)	1 (active)	1 (active)
CCC1=C[C@@H]2CN(C1)Cc1c([nH]c3ccccc13)[C@@](C(=O)OC)(c1cc3c(cc1OC)N(C)[C@H]1[C@@](O)(C(=O)OC)[C@H](OC(C)=O)[C@]4(CC)C=CCN5CC[C@]31[C@@H]54)C2 [vinorelbine]	≤ 0.3	≤ 0.3	≤ 0.3	≤ 0.3	≤ 0.3	1 (active)	1 (active)	1 (active)	1 (active)	1 (active)	1 (active)	1 (active)	1 (active)	1 (active)	1 (active)	1 (active)	1 (active)	1 (active)	1 (active)	1 (active)
COc1cc(OC2CCN(C)CC2)ccc1Nc1ncc2c(n1)n(C1CCCC1)c(=O)n2C	3	3	3	3	3	1 (active)	1 (active)	1 (active)	1 (active)	1 (active)	1 (active)	1 (active)	1 (active)	1 (active)	1 (active)	1 (active)	1 (active)	1 (active)	1 (active)	1 (active)
C[C@@H]1COCCN1c1cc(C2(S(C)(=O)=O)CC2)nc(-c2cccc3[nH]ccc23)n1	≤ 0.3	1	≤ 0.3	≤ 0.3	1	1 (active)	1 (active)	1 (active)	1 (active)	1 (active)	1 (active)	1 (active)	1 (active)	1 (active)	1 (active)	1 (active)	1 (active)	1 (active)	1 (active)	1 (active)
CC(C)(C)Nc1nc(Nc2ccc(C(N)=O)cc2)cc(N)c1C#N	3	3	3	3	3	1 (active)	1 (active)	1 (active)	1 (active)	1 (active)	1 (active)	1 (active)	1 (active)	1 (active)	1 (active)	1 (active)	1 (active)	1 (active)	1 (active)	1 (active)
